Rows were chosen to be rich in hits. Some 4.6% of all compounds tested hit in one or more screens of this group.
D1 PAM = enhances dopamine response at the human D1 receptor; HEK293 TREx D1 cells, calcium flux, dopamine EC20 potentiation; potentiation, % at 10 µM; 360,000 tested, 0.036% active; in the data active = potentiation above about 30%; also: 0% is about no effect
D1 agonist = human D1 receptor agonism. P21728. HEK293 T-REx D1 cells, calcium flux, agonist mode. activation, % at 2 µM. 360,000 tested, 1% active. AID 504660; also: 0% is about no effect
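Inducible HEK293 T-REx D1 cells, force-coupled to calcium signalling, were plated at 4000 cells/well with tetracycline and held overnight at 30 C. After no-wash calcium dye loading, compound-evoked calcium rise over 180 s flagged agonists.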
D1 antag = blocks dopamine activation of the human D1 receptor; P21728; activity change, negative = inhibition, % at 10 µM; 360,000 tested, 3.2% active; HEK293 TREx D1 cells, calcium flux, dopamine EC80; hits give low values; AID 504652; in the data active = activity change below about -30%; also: % is scaled to controls: 0 for no effect and ±100 for the full control effect
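Calcium flux readout: force-coupled, inducible Hek293 Trex D1 line, cells induced overnight at 30 C with tetracycline, dye-loaded 30–90 min at RT. Antagonism scored against EC80 dopamine challenge given 180 s after compound.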
TRHR ag = TRH receptor (human) agonism; activation, % at 2 µM; TRHR cells, calcium flux fluo-8, FDSS agonist mode; 360,000 tested, 0.18% active; also: 0% is about no effect
Target sequence (P34981 whole entry, looked up): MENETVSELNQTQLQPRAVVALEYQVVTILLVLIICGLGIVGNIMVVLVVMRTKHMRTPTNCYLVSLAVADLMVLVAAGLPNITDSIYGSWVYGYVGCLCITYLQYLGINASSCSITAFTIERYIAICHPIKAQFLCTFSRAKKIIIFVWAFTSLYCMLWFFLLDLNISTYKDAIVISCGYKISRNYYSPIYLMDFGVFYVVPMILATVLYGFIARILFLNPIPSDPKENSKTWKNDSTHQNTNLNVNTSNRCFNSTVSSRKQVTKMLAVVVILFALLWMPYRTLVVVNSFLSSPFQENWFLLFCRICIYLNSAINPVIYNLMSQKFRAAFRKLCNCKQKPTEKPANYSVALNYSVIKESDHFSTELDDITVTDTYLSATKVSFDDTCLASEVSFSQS
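In this calcium-flux screen, cells bearing human TRHR are dye-loaded with fluo-8, baselined for 10 cycles, then exposed to library compounds; positive kinetic calcium responses during the agonist phase mark hits, with TRH as control.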
Epigenetic reg = epigenetic control regulation, reporter derepression | Potency, µM (series often up to 53.9 µM), inactives show at the highest dose GFP activation, most hits filed as activators | 280,000 tested, 0.2% active | murine LDR cells, GFP reporter derepression, 30 h; active = well fitted activation curve with a large enough effect; also: potency is read from the fitted curve at half-maximal effect; % of control where 0% means no effect; nearly all actives have a fitted effect of over 60% in size
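Readout is the number of GFP-expressing murine LDR cells, counted by cytometry following washing. Cells were treated with compound for 30 h at 37 C; the stably integrated CMV-GFP locus is normally silent.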
TRHR PAM = allosterically enhances the human TRH receptor; 360,000 tested, 0.66% active; enhancement, % at 2 µM; TRHR cells, fluo-8 calcium fluorescence, EC20 TRH enhancement; in the data active = enhancement above about 30%; also: 0% is about no effect
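Enhancer read-out: after compound pinning and an initial kinetic agonist-mode read, an EC20 of TRH (10 nM final) was injected and fluo-8 calcium signal (Ex 480/Em 530) followed at 1 s/cycle for 100 cycles in TRHR-expressing cells.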
The depositor's hits bear a star; ? = inconclusive; . = not tested or not shown; ! = a repeat was not active. Rule as the data show it, unless noted: active = activation above about 30%; inactive = the rest.

SMILES | D1 PAM | D1 agonist | D1 antag | TRHR ag | Epigenetic reg | TRHR PAM
CN(C)c1ccc(C2C3CCCc4ccccc4C3=NN2C)cc1 (centres undefined) | 2.4 | 2.2 | 14.4 | 0.5 | 1.1% | 1.0
O=c1c2ccccc2oc2cc(O)c(C3COCC(CO)C(O)C(O)C3O)c(O)c12 (centres undefined) | . | . | . | . | 3.0% | .
Nc1nonc1C(=O)NC(c1ccccc1)c1ccccc1 | -0.8 | -0.1 | -36.1* | -0.3 | -1.0% | -2.3
CC(=O)c1cccc(NS(=O)(=O)c2c(C)noc2C)c1 | -2.1 | 3.3 | -29.0 | 0.1 | -2.3% | -5.3
Cc1cc(Cl)cc(C)c1OCCOCCNCc1ccccc1 | -5.9 | 31.4* | -4.9 | 1.4 | . | -7.1
CC(OC(=O)Cn1[nH]c(=O)c2ccccc2c1=O)C(=O)Nc1ccc(F)cc1 (centres undefined) | -7.2 | 6.3 | -30.5* | -0.3 | . | 6.9
CN(CC(=O)Nc1ccccc1C(F)(F)F)C(=O)c1ccc2c(=O)n3c(nc2c1)CCC3 | -4.7 | 3.1 | -32.0* | 0.2 | . | 6.5
O=C(CSc1ncn[nH]1)Nc1ccccc1C(=O)O | -0.2 | -0.5 | 8.2 | -0.5 | 1.9% | -7.1
COc1ccc(OCCCC(=O)N2CCCc3ccccc32)cc1 | -8.1 | 4.5 | -33.5* | -1.2 | -1.0% | -4.2
COc1ccccc1N1CCN(Cc2cc3c(cc2O)OCO3)CC1 | -8.4 | 2.8 | -36.8* | 0.8 | . | -7.5
O=C(c1cccc(Cl)c1)N(Cc1cccc(F)c1)C1CCS(=O)(=O)C1 (centres undefined) | -0.2 | 1.2 | -0.2 | -0.4 | -1.0% | 0.4
Cc1ccc(-c2cn3c(=O)cc(C)[nH]c3n2)cc1 | -0.7 | 0.9 | -40.0* | 0.3 | 1.7% | -0.4
O=C(NCCc1ccc(Cl)cc1)c1nnc(Cc2ccc(Cl)cc2Cl)o1 | 4.0 | 6.0 | -4.1 | -0.1 | 0.0% | 3.6
COCCCNC(=O)C1CCN(c2cc(C)nc3c(-c4ccc(OC)c(OC)c4)c(C)nn23)CC1 | -0.2 | 1.4 | 3.4 | 0.2 | -1.1% | 9.3
CCN(CC)CCCNC(=O)c1cc(-c2ccc(O)cc2)on1 | -5.0 | 4.9 | -43.6* | 0.2 | -0.7% | 15.9
COc1ccc(CN2CCN(c3ccc(F)cc3)CC2)c(OC)c1OC | -7.0 | 17.3 | -21.3 | -0.7 | 0.0% | 8.0
CCOc1ccc(NS(=O)(=O)c2ccc(C(=O)NCc3ccccn3)cc2)cc1 | -18.6 | 33.1* | 7.5 | 4.5 | . | -1.5
O=C(COC(=O)CN1C(=O)c2ccccc2C1=O)Nc1ncc(Cl)cc1Cl | -3.7 | 0.4 | -7.0 | -0.1 | -1.0% | 13.6
C=C(C)Cn1c(SCC(=O)Nc2cc(C)ccc2C)nc2sc3c(c2c1=O)CCCC3 | -0.9 | -1.9 | 9.8 | -1.9 | ? | 6.2
Cc1cc(C)c(C#N)c(SCC2COc3ccccc3O2)n1 (centres undefined) | 1.3 | 37.6* | -5.1 | -0.8 | -3.5% | 2.1
NNC(=O)COc1ccc(-c2n[nH]c(C(F)(F)F)c2-c2ccc(Br)cc2)c(O)c1 | -7.6 | 38.9* | -37.3* | 1.8 | 3.1% | -3.5
CCC(=O)NC(c1cccs1)c1ccc2cccnc2c1O (centres undefined) | 5.0 | 0.2 | 7.0 | -2.1 | 3.98µM* | -1.9
Cc1cccc(/C=C(\C#N)c2nc3ccccc3c(=O)[nH]2)c1 | -2.8 | 5.7 | -19.3 | 2.1 | -1.6% | -0.6
COCc1[nH][nH]c(=O)c1C=Nc1ccc(OC(F)(F)F)cc1 | -4.0 | 2.4 | -33.0* | 0.2 | 0.8% | -0.7
COc1ccc(/C=N/Nc2ncnc3c2[nH]c2ccccc23)c(OC)c1OC | -2.5 | 4.6 | -4.9 | -0.3 | 0.0% | -4.2
SMILES | D1 PAM | D1 agonist | D1 antag | TRHR ag | Epigenetic reg | TRHR PAM
COc1ccc(Cl)cc1NC(=O)[C@H]1O[C@@H]2OC(C)(C)O[C@@H]2[C@H]2OC(C)(C)O[C@H]21 | 0.3 | 1.8 | -0.2 | 0.4 | 3.5% | -1.9
Cc1cc(N2CCCCC2)nc2ccc(NC(=O)/C=C/c3ccccc3OC(C)C)cc12 | -1.1 | -1.2 | -1.6 | 0.1 | -1.1% | 1.5
CNS(=O)(=O)c1cn(CC(=O)N2CCN(c3ccccc3F)CC2)cc1S(=O)(=O)NC | -0.2 | 2.4 | -5.5 | -1.1 | -1.6% | 1.9
NC(=O)CC(NC(=O)Cc1ccc(Br)cc1)c1ccc(NCCN2CCCCC2)c([N+](=O)[O-])c1 (centres undefined) | 0.2 | 3.6 | -45.0* | 0.0 | . | 10.3
Cc1ccc(F)cc1NC(=O)c1ccc(Cn2nc(N3CCN(c4ccccc4)CC3)ccc2=O)o1 | -3.4 | 3.9 | -21.0 | -0.7 | -1.2% | -10.5
CCN1C(=O)/C(=C\N2CCN(C(=O)c3ccco3)CC2)SC1=S | -1.4 | 4.4 | 6.2 | 1.2 | 0.5% | 0.2
Cc1ccc(C)c(NC(=O)CSc2c3c(nc4ccc(Cl)cc24)CCCC3)c1 | 1.7 | 1.6 | -2.7 | -0.4 | 10.8% | -1.8
CC(C)N1CCN(S(=O)(=O)c2ccc3ccccc3c2)CC1 | -0.7 | 2.4 | -91.8* | -0.6 | . | 4.8
C=CCc1ccccc1OCCNCc1ccccc1 | -16.6 | 12.0 | -50.3* | -0.3 | 0.0% | 5.1
CCSc1nnc2n(N)c(=O)c3ccccc3n12 | -9.3 | 2.4 | -85.4* | 0.1 | 0.0% | -5.3
Clc1ccc2c(c1)CNc1c(ncnc1N1CCOCC1)O2 | -9.4 | 3.0 | -42.8* | -0.7 | 3.2% | -0.1
COc1cccc(N2CCN(S(=O)(=O)c3ccc(-c4ccno4)cc3OC)CC2)c1 | -3.9 | -0.4 | -20.9 | 0.0 | -1.3% | -3.0
Cc1ccccc1CN1c2ccccc2-c2nc(SCC(=O)c3ccccc3)ncc2S1(=O)=O | 1.9 | 1.9 | -37.9* | 0.4 | 0.6% | 0.1
Cc1cccc(OCCCCn2c(CO)nc3ccccc32)c1 | -5.2 | 0.8 | -37.6* | 0.2 | . | 5.3
CC(C)N=C(NC#N)SCc1ccc(Br)cc1 | -3.4 | 2.2 | -4.0 | -0.7 | 1.2% | 3.0
O=C1CC(c2ccccc2)C(C(=O)Nc2ccccc2F)N1 (centres undefined) | -1.4 | -3.7 | -32.2* | 0.5 | 2.4% | 3.0
N/C(COc1ccccc1)=N\NS(=O)(=O)c1ccccc1 | -5.8 | 3.3 | 4.6 | -0.1 | 1.5% | 31.0*
O=C(O)Cc1ccc(NC(=S)NCc2ccco2)cc1 | -2.1 | 1.2 | -39.5* | -0.1 | -2.6% | -4.6
COc1cc2c(cc1OC)C(c1ccccc1)CN(C)CC2 (centres undefined) | . | . | . | . | -0.2% | .
O=C(Cn1c(=O)oc2ccccc21)Nc1ccc2c(c1)OCCO2 | -2.2 | 3.4 | -7.2 | -0.1 | -1.1% | 10.8
N#Cc1ccc(C(=O)NCC(=O)OC(C(=O)Nc2cc(C(F)(F)F)ccc2Cl)c2ccccc2)cc1 (centres undefined) | -1.9 | 7.7 | 13.6 | 1.4 | . | -3.0
CCOC(=O)C1CCCN(c2c(NCCc3cccc(C)c3)c(=O)c2=O)C1 (centres undefined) | -1.1 | 1.4 | -9.2 | 0.6 | 0.1% | -3.5
